# From PubChem BioAssay AID2401 (Southern Research Specialized Biocontainment Screening …, 2010)
# The campaign covered roughly 2,200 compounds. About 530 (24%) were called active. These entries were drawn from the full list. Entries with a potency or affinity are not part of this list. Values without a mark were called inactive.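 The calls were made as follows: active = inhibition above a set limit at one or more concentrations of the dose series; inactive = inhibition under that limit at every dose.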
# Assay: nmpC-GFP reporter counter-screen in S. Typhimurium, dose response, counter-screen for PhoP regulon inhibitor project, Salmonella Typhimurium, GFP fluorescence (AID 2401);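 also: S. typhimurium with Mg-insensitive nmpC-GFP reporter grown at 10 µM Mg2+; drop in reporter fluorescence reflects general culture growth inhibition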
# Details: 4 h; series mostly up to 150 µM; inhibition: at the top concentration
row,Structure (SMILES),inhibition [%]
1,Fc1cccc(NCc2cn3ccccc3n2)c1,23.2
2,O=S(=O)(c1ccc(N2CCCC2c2nc3ccccc3s2)nc1)N1CCOCC1 (centres undefined),-14.8
3,Nc1nnc(Sc2ccc(Cl)cc2[N+](=O)[O-])s1,-0.98
4,C(=C\c1ccccc1)/C=N/Nc1nc2ccccc2[nH]1,19.1
5,CN(c1cccc(Cl)c1)S(=O)(=O)c1cccc(C(=O)Nc2nc3ccccc3[nH]2)c1,16.2
6,CCN(CC)c1ccc(/C=N/NC(=S)NCc2ccccc2)c(O)c1,9.66
7,C#CCn1cc(/C=N/Nc2nc3ccccc3[nH]2)c2ccccc21,31.1
8,COc1ccc(/C=C/c2nc3ccccc3n2Cc2ccccc2OC)cc1,-5.49
9,COc1ccccc1NC(=O)Cn1nnc(-c2ccccc2NC(=O)c2cccs2)n1,-10.7
10,COC(=O)CSc1nnc(-c2ccco2)n1Cc1ccco1,-13.6
11,Cc1cccc(-n2nc3c(c2NC(=O)c2ccco2)CSC3)c1C,-29.7
12,C/C(=N/Nc1nc(-c2ccc(Cl)cc2)cs1)c1cccs1,-20.6
13,CCN(CC)CC(=O)Nc1nc(-c2ccc(Cl)cc2)cs1,-3.92
14,O=C(C[n+]1cc(-c2ccccc2)n2c1CCCCC2)c1ccc(Cl)cc1,-22.6
15,COc1ccc(OC)c(NC(=S)NCCCN2CCOCC2)c1,-26.6
16,CN(CCNS(=O)(=O)c1ccc2c(c1)oc(=O)n2C)Cc1ccccc1,14.6
17,Cc1cc(C)c(C#N)c(SCC(O)CS(=O)(=O)Cc2ccccc2)n1 (centres undefined),-4.96
18,O=C(CSC1CCCCC1)Nc1ccccc1Br,-14.2
19,Cc1ccc(C(=O)Oc2ccc(C(=O)COC(=O)c3cnccn3)cc2)cc1,-20.6
20,O=C(NC1CCCCC1)C(c1ccncc1)N(Cc1ccccc1)C(=O)c1ccc(-c2ccccc2)[nH]1 (centres undefined),8.67
21,Clc1ccccc1OCCn1ccnc1,-11.3
22,Cc1ccc(C(=O)NCc2ccc(Cl)cc2)o1,15.7
23,S=C(Nc1ccc2snnc2c1)N1CCN(c2ccccn2)CC1,34.2
24,CC1CN(C(=O)CCc2ccccc2)C(C)CN1C(=O)CCc1ccccc1 (centres undefined),1.08
25,Cc1ccc(NC(=S)NC(NC(=O)c2ccco2)C(Cl)(Cl)Cl)cc1 (centres undefined),12.3

row,Structure (SMILES),inhibition [%]
1,O=C(NC(NC(=S)Nc1ccc(Cl)cc1)C(Cl)(Cl)Cl)c1ccco1 (centres undefined),-30.7
2,O=c1c(Br)c(Br)cnn1-c1ccccc1,26.3
3,Clc1ccc(-c2csc3ncnc(N4CCc5ccccc5C4)c23)cc1,-19.2
4,CCOC(=O)c1sc2nccc(N(C)C)c2c1N=CNOCc1c(F)cccc1Cl,0.78
5,Cc1ccc2cccnc2c1NC(=S)NC(=O)c1ccccc1,3.45
6,O=C(NC(c1ccc(Cl)cc1)c1c(O)ccc2ccccc12)c1ccccc1 (centres undefined),-14.6
7,CCCCCn1c(C(C)NC(=O)CCC)nc2ccccc21 (centres undefined),4.48
8,O=C(Cc1ccccc1)NC1c2ccccc2-c2ccccc21,-12.7
9,O=C(CSc1nnc(-c2ccc(O)cc2)n1-c1ccccc1)CC(=O)Nc1ccccc1,15.1
10,O=C(OCC1COc2ccccc2O1)c1ccccc1F (centres undefined),-18.5
11,CC1=C(C(=O)OCC2CCCO2)C(c2cccc(C(F)(F)F)c2)C2=C(CC(c3ccco3)CC2=O)N1 (centres undefined),-25.9
12,O=S(=O)(Nc1ccc(Cc2ccncc2)cc1)c1ccc(Br)s1,-31.1
13,Cn1ncc(N=Cc2ccccc2O)c1C(=O)Nc1ccccc1,8.45
14,N#CC1=C(N)Oc2c(O)cc3ccccc3c2C1c1ccsc1 (centres undefined),-14.3
15,O=C(CSCc1ccccc1)Nc1ccc2c(c1)OCO2,-7.93
16,CCOc1cc(CNn2cnnc2)ccc1OCC(=O)NC1CCCCC1,-8.61
17,O=C(CCCNS(=O)(=O)c1ccccc1)NCc1ccco1,-22.5
18,Cc1ccc(C(=O)Nc2ccc3c(c2)OCO3)o1,18.3
19,Clc1ccc(C[n+]2cc(-c3ccc(Cl)cc3)n3c2CCC3)cc1,36.7
20,Clc1ccc(-c2cnc3n2CCC3)cc1,15
21,COC(=O)Cc1c(O)ccn(Cc2ccc(F)cc2)c1=O,-29.4
22,O=C(O)Cn1cc(C(=O)c2ccco2)c2ccccc21,2.21
23,CCn1cc(C(=O)O)c(=O)c2cc(OC)ccc21,32.4
24,O=C(Nc1ccc(NC(=O)C23CC4CC(CC(C4)C2)C3)cn1)c1ccco1,-21.7
25,Oc1ccc(-c2n[nH]c(=S)n2-c2ccc3c(c2)OCCO3)c(O)c1,-14.8

row,Structure (SMILES),inhibition [%]
1,Nn1c(COc2cccc(Br)c2)nnc1SCC(=O)N1CCc2ccccc2C1,-13.3
2,c1ccc2c(C3=NNC(=NC4CC4)SC3)c[nH]c2c1,13.1
3,O=C(Nc1cnn(Cc2ccc(Cl)cc2Cl)c1)c1noc2c1CCCC2,-3.26
4,CC(=O)c1c(N2CCN(C(=O)C3CCCO3)CC2)nc(=S)n(-c2ccccc2)c1C (centres undefined),-21.4
5,Nc1ccccc1NC1=CC(=O)CC(c2ccco2)C1 (centres undefined),9.99
6,CCOC(=O)C1=NNC2(c3ccc(Cl)cc3)C(=O)N(c3cc(C)cc(C)c3)C(=O)C12 (centres undefined),-3.41
7,NC1=NC(=Nc2ccc(Cl)cc2)c2ccccc21,-24.5
8,C=CCNCC#CCOc1ccc(OC)cc1,-14.8
9,O=C1NC2=C(CCc3ccccc32)C(c2ccc(Br)cc2)N1 (centres undefined),6.23
10,Cc1nc(C(=O)Nc2ccc(Cl)cc2)nn1-c1ccc([N+](=O)[O-])cc1,-32.7
11,O=c1[nH]c2cc3c(cc2cc1CN(CCc1ccccc1)Cc1nnnn1CC1CCCO1)OCO3 (centres undefined),18.2
12,Cc1cc(-c2csc(NC(=O)c3ccc(S(=O)(=O)N(C)C)cc3)n2)c(C)n1-c1ccccc1,12.5
13,Cc1cc(C(=O)NCc2ccco2)no1,-21.8
14,COc1ccc(-c2cc(-c3ccc(OC)c(OC)c3)n[nH]2)c(O)c1,14.4
15,COCCNC(=O)c1ccccc1NS(=O)(=O)c1ccc(Br)s1,-25.5
16,Cc1cccn2cc(CSc3nnc(Nc4ccc(C(C)C)cc4)s3)nc12,8.71
17,CCC(CC)C(=O)N1c2ccc(F)cc2CCC1C (centres undefined),4.44
18,CC1(C)CC(=O)C2=C(C1)N(Cc1ccccc1)C(=O)C2(O)C(F)(F)F (centres undefined),-24.5
19,COc1ccc(CNc2nc3c(c(=O)[nH]c(=O)n3C)n2CCCc2ccccc2)cc1,-4.23
20,COC(=O)c1cc(C#N)c(Oc2cccc(C)c2C)nc1C,-23.6
21,COC(=O)CN1C(c2ccc(OC)cc2)=Nc2ccc(Cl)cc2C1c1ccccc1 (centres undefined),-26.8
22,CCCCn1c(O)c(C(CC)=Nc2ccc3c(c2)CCC3)c(=O)[nH]c1=O,-7.34
23,Cc1ccc(C(=O)N2CC3(C(C)C)CN(C(=O)c4ccc(C)cc4)CC(C(C)C)(C2)C3=O)cc1,-24.9
24,Cc1ccc(C(=O)C(OC(=O)COc2ccccc2C)c2ccccc2)cc1 (centres undefined),0.19
